According to PubChem BioAssay (NCI):
This is part of a sample that, as a whole, favours compounds with a hit. Of some 83,000 tested, about 20% had one in any assay.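 Step 1: grow cells in 96-well plates. Step 2: add test compound at a single concentration. Step 3: incubate 48 h. Step 4: record percent growth.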 Calls of active or inactive are those of the source. Rule for the calls: active = growth percent below 10; inactive = the rest.

Assays:
Assay in all cases: NCI-60 one-dose screen, 48 h (100 = growth as untreated, 0 = no growth, -100 = all killed)
NCI-H460 lung = details: 10 µM unless noted
K-562 leukemia = details: 10 µM unless noted
MALME-3M melanoma = details: 10 µM unless noted
RXF 393 renal = details: 10 µM unless noted
SF-295 CNS = details: 10 µM unless noted
UACC-257 melanoma = details: 10 µM unless noted
SNB-75 CNS = details: 10 µM unless noted
U251 CNS = details: 10 µM unless noted
SK-MEL-5 melanoma = details: 10 µM unless noted
SK-MEL-2 melanoma = details: 10 µM unless noted
SN12C renal = details: 10 µM unless noted
UO-31 renal = details: 10 µM unless noted
HL-60(TB) leukemia = details: 10 µM unless noted
MOLT-4 leukemia = details: 10 µM
SR leukemia = details: 10 µM
RPMI-8226 leukemia = details: 10 µM unless noted
IGROV1 ovarian = details: 10 µM
BT-549 breast = details: 10 µM
HCT-116 colon = details: 10 µM unless noted
HCC-2998 colon = details: 10 µM unless noted

Measured: growth

CC(=O)Nc1ccc(Cc2ccc(NC(C)=O)cc2)cc1
inactive: NCI-H460 lung 104% | K-562 leukemia 112% | MALME-3M melanoma 103% | RXF 393 renal 89.4% | SF-295 CNS 108% | UACC-257 melanoma 99.1% | SNB-75 CNS 93.4% | U251 CNS 101% | SK-MEL-5 melanoma 104% | SK-MEL-2 melanoma 125% | SN12C renal 101% | UO-31 renal 78% | HL-60(TB) leukemia 49.1% | MOLT-4 leukemia 76.3% | SR leukemia 125% | RPMI-8226 leukemia 98.2% | IGROV1 ovarian 116% | BT-549 breast 117% | HCT-116 colon 94.9% | HCC-2998 colon 116%

CCC(C)/C=C(C)/C=C/C(=O)c1c(O)c(-c2ccc(O)cc2)c[nH]c1=O (centres undefined)
inactive: NCI-H460 lung 31.6% | K-562 leukemia 39.2% | MALME-3M melanoma 75% | RXF 393 renal 52.3% | SF-295 CNS 57.5% | UACC-257 melanoma 55.8% | U251 CNS 40.9% | SK-MEL-5 melanoma 63.4% | SK-MEL-2 melanoma 89.1% | SN12C renal 60.5% | UO-31 renal 35% | HL-60(TB) leukemia 36% | MOLT-4 leukemia 29.4% | SR leukemia 13% | RPMI-8226 leukemia 41.6% | IGROV1 ovarian 40.7% | HCT-116 colon 39% | HCC-2998 colon 47.5%

CCCCOC(=O)c1ccccc1C(=O)O.CCCCOC(=O)c1ccccc1C(=O)O.[Cu+2]
inactive: NCI-H460 lung 109% | K-562 leukemia 96.2% | MALME-3M melanoma 83.3% | RXF 393 renal 116% | UACC-257 melanoma 110% | SNB-75 CNS 104% | SK-MEL-5 melanoma 98% | SK-MEL-2 melanoma 117% | SN12C renal 113% | UO-31 renal 96.5% | HL-60(TB) leukemia 89.6% | MOLT-4 leukemia 96.8% | SR leukemia 92.7% | IGROV1 ovarian 122% | HCC-2998 colon 104%

COc1cc(CNCCc2ccc(Cl)cc2)cc(OC)c1O
inactive: NCI-H460 lung 83.3% | K-562 leukemia 21.7% | RXF 393 renal 66.3% | UACC-257 melanoma 90.2% | SNB-75 CNS 44.6% | U251 CNS 58.5% | SK-MEL-5 melanoma 72.8% | SK-MEL-2 melanoma 27.8% | SN12C renal 75.5% | UO-31 renal 61% | HL-60(TB) leukemia 54.4% | MOLT-4 leukemia 37.3% | SR leukemia 14.5% | RPMI-8226 leukemia 42.4% | IGROV1 ovarian 81.3% | BT-549 breast 71.8% | HCT-116 colon 60.9% | HCC-2998 colon 83.2%

COc1ccc(CN2CCN(Cc3ccccc3)CC2)c(O)c1
inactive: NCI-H460 lung 97% | K-562 leukemia 74.3% | MALME-3M melanoma 98.4% | RXF 393 renal 105% | SF-295 CNS 99.8% | UACC-257 melanoma 105% | SNB-75 CNS 89.8% | U251 CNS 95.1% | SK-MEL-5 melanoma 87.9% | SK-MEL-2 melanoma 89.9% | SN12C renal 91.2% | UO-31 renal 68.7% | HL-60(TB) leukemia 91.9% | MOLT-4 leukemia 83.7% | SR leukemia 73.5% | RPMI-8226 leukemia 77.1% | IGROV1 ovarian 91.3% | BT-549 breast 92% | HCT-116 colon 83.4% | HCC-2998 colon 89.4%

CC(=O)O[C@H]1CCC2C3CCC4=C/C(=N/O)CCC4(C)C3CCC21C (some centres undefined)
inactive: NCI-H460 lung 89.6% | K-562 leukemia 45.9% | MALME-3M melanoma 94.3% | RXF 393 renal 102% | UACC-257 melanoma 114% | SNB-75 CNS 96.4% | U251 CNS 83.3% | SK-MEL-5 melanoma 87.4% | SK-MEL-2 melanoma 85.4% | SN12C renal 103% | UO-31 renal 65.1% | HL-60(TB) leukemia 23.1% | MOLT-4 leukemia 72.6% | SR leukemia 36.7% | RPMI-8226 leukemia 89.4% | IGROV1 ovarian 87.6% | HCT-116 colon 75.3% | HCC-2998 colon 83.9%

COc1ccc(NP2(=O)OCC(C)(N)CO2)cc1 (centres undefined)
inactive: NCI-H460 lung 108% | K-562 leukemia 88.9% | MALME-3M melanoma 97.3% | RXF 393 renal 104% | UACC-257 melanoma 97.6% | SNB-75 CNS 95.7% | SK-MEL-5 melanoma 96.3% | SK-MEL-2 melanoma 108% | SN12C renal 105% | UO-31 renal 75.6% | HL-60(TB) leukemia 95% | MOLT-4 leukemia 82.2% | SR leukemia 88.7% | IGROV1 ovarian 102% | BT-549 breast 77% | HCT-116 colon 98.8% | HCC-2998 colon 109%

CCC[CH2][Sn]([CH2]CCC)([CH2]CCC)[O]C(=O)c1ccc(Cl)cc1Cl
active: NCI-H460 lung -78% | K-562 leukemia -38.2% | MALME-3M melanoma -76.8% | RXF 393 renal -88.5% | SF-295 CNS -89.9% | UACC-257 melanoma -94.8% | U251 CNS -85.8% | SK-MEL-5 melanoma -96.1% | SK-MEL-2 melanoma -73.6% | SN12C renal -83.9% | UO-31 renal -86.9% | HL-60(TB) leukemia -32.7% | MOLT-4 leukemia -16.6% | SR leukemia 3.12% | RPMI-8226 leukemia -29.7% | IGROV1 ovarian -68.5% | BT-549 breast -96% | HCC-2998 colon -90.9%

OC1CCCCC1N1CCC(c2ccccc2)CC1 (centres undefined)
inactive: NCI-H460 lung 109% | MALME-3M melanoma 103% | RXF 393 renal 124% | SF-295 CNS 98.5% | UACC-257 melanoma 109% | U251 CNS 105% | SK-MEL-5 melanoma 106% | SN12C renal 109% | UO-31 renal 82.5% | HL-60(TB) leukemia 86.2% | MOLT-4 leukemia 79.9% | SR leukemia 94% | RPMI-8226 leukemia 107% | IGROV1 ovarian 112% | BT-549 breast 97.6% | HCT-116 colon 94.5% | HCC-2998 colon 93.2%

O1[As]2O[As]3O[As]1O[As](O2)O3
inactive: MOLT-4 leukemia 10.7% | RPMI-8226 leukemia 15.1% | IGROV1 ovarian 14.6% | HCC-2998 colon 23.3%
active: NCI-H460 lung 3.94% | MALME-3M melanoma -15% | RXF 393 renal -47.6% | SF-295 CNS 4.61% | UACC-257 melanoma -22.1% | SNB-75 CNS -0.103% | U251 CNS -69.2% | SK-MEL-5 melanoma -91.5% | SK-MEL-2 melanoma -34.8% | SN12C renal 4.31% | UO-31 renal -7% | HL-60(TB) leukemia 1.06% | BT-549 breast -12.1% | HCT-116 colon -10.3%

NC(=O)C(Br)CBr (centres undefined)
inactive: SF-295 CNS 81.1% | SNB-75 CNS 103% | U251 CNS 26.9% | SK-MEL-5 melanoma 55.6% | SN12C renal 22% | HCC-2998 colon 38.4%
active: NCI-H460 lung 4.13% | K-562 leukemia -50.1% | UACC-257 melanoma -83.5% | SK-MEL-2 melanoma -85.3% | UO-31 renal -51.8% | HL-60(TB) leukemia -23.2% | MOLT-4 leukemia -62.1% | RPMI-8226 leukemia -39.3% | HCT-116 colon -92.7%

COc1cc(NCCCCCN=C(N)N)c2ncccc2c1
inactive: NCI-H460 lung 65.9% | K-562 leukemia 16.1% | MALME-3M melanoma 19.6% | SF-295 CNS 61.1% | UACC-257 melanoma 79.7% | SNB-75 CNS 47% | U251 CNS 28.1% | SK-MEL-2 melanoma 43.3% | UO-31 renal 83.9% | HL-60(TB) leukemia 18.2% | SR leukemia 33.5% | RPMI-8226 leukemia 58.2% | IGROV1 ovarian 23.6% | BT-549 breast 38.7% | HCC-2998 colon 55.9%
active: SN12C renal 7.58% | MOLT-4 leukemia 4.38% | HCT-116 colon 6.08%

O=CN1N=C(c2ccc3c(c2)OCO3)CC1c1sc(N(CCCl)CCCl)nc1Cl (centres undefined)
inactive: NCI-H460 lung 105% | K-562 leukemia 85.4% | MALME-3M melanoma 106% | RXF 393 renal 109% | SF-295 CNS 104% | UACC-257 melanoma 84.4% | SNB-75 CNS 90.8% | U251 CNS 98.6% | SK-MEL-5 melanoma 101% | SK-MEL-2 melanoma 92.9% | SN12C renal 94.8% | UO-31 renal 74.5% | HL-60(TB) leukemia 88.6% | MOLT-4 leukemia 79.3% | SR leukemia 87.6% | IGROV1 ovarian 93.2% | BT-549 breast 94.7% | HCT-116 colon 83.8% | HCC-2998 colon 106%

CN1CC2CCC(C1)C2=O
inactive: NCI-H460 lung 104% | K-562 leukemia 93.1% | MALME-3M melanoma 79.2% | RXF 393 renal 119% | UACC-257 melanoma 102% | SNB-75 CNS 89.3% | U251 CNS 101% | SK-MEL-5 melanoma 101% | SK-MEL-2 melanoma 95.5% | SN12C renal 99.8% | UO-31 renal 62.7% | HL-60(TB) leukemia 96.3% | MOLT-4 leukemia 91.3% | SR leukemia 82.7% | RPMI-8226 leukemia 98.9% | IGROV1 ovarian 93.8% | BT-549 breast 88.8% | HCT-116 colon 95.4% | HCC-2998 colon 114%

CC1([N+](=O)[O-])COP(=O)(Nc2ccc(F)cc2)OC1 (centres undefined)
inactive: NCI-H460 lung 106% | K-562 leukemia 103% | MALME-3M melanoma 110% | RXF 393 renal 100% | SF-295 CNS 106% | UACC-257 melanoma 101% | SK-MEL-5 melanoma 98.2% | SK-MEL-2 melanoma 98% | SN12C renal 111% | UO-31 renal 73.9% | HL-60(TB) leukemia 90.4% | MOLT-4 leukemia 83% | SR leukemia 84.2% | IGROV1 ovarian 103% | BT-549 breast 96.8% | HCT-116 colon 99.4% | HCC-2998 colon 99.5%

COc1c(O)c2c3c(c1OC)-c1ccccc1CC3N(C)CC2 (centres undefined)
inactive: NCI-H460 lung 110% | K-562 leukemia 92.3% | MALME-3M melanoma 105% | RXF 393 renal 133% | SF-295 CNS 99.9% | UACC-257 melanoma 103% | SNB-75 CNS 82.4% | U251 CNS 99.1% | SK-MEL-5 melanoma 108% | SN12C renal 99.9% | UO-31 renal 89.9% | HL-60(TB) leukemia 112% | MOLT-4 leukemia 83.6% | SR leukemia 75.1% | RPMI-8226 leukemia 102% | IGROV1 ovarian 96.8% | HCT-116 colon 95.7% | HCC-2998 colon 111%

CCC(C)(C)O
inactive: NCI-H460 lung 104% | MALME-3M melanoma 110% | RXF 393 renal 111% | SF-295 CNS 87.7% | UACC-257 melanoma 119% | SNB-75 CNS 92.1% | U251 CNS 108% | SK-MEL-5 melanoma 101% | UO-31 renal 93.8% | HL-60(TB) leukemia 86.4% | MOLT-4 leukemia 121% | SR leukemia 101% | RPMI-8226 leukemia 106% | IGROV1 ovarian 117% | BT-549 breast 110% | HCT-116 colon 111% | HCC-2998 colon 112%

O=C(N/N=C/c1ccc([N+](=O)[O-])o1)c1cc([N+](=O)[O-])cc([N+](=O)[O-])c1O
inactive: NCI-H460 lung 105% | MALME-3M melanoma 122% | RXF 393 renal 102% | SF-295 CNS 104% | UACC-257 melanoma 99.2% | SNB-75 CNS 83% | U251 CNS 91.8% | SK-MEL-5 melanoma 95% | SN12C renal 96.1% | UO-31 renal 80% | HL-60(TB) leukemia 93.5% | MOLT-4 leukemia 62.8% | SR leukemia 70.7% | RPMI-8226 leukemia 99.8% | IGROV1 ovarian 97% | BT-549 breast 103% | HCC-2998 colon 102%
